Compounds with a hit are over-represented: about 10% of the library has one in this group of screens.
BAZ2B block = inhibitors of human BAZ2B bromodomain. AlphaScreen BAZ2B-H3K14Ac peptide displacement. AID 504333. Q9UIF8. 360,000 tested, 4.4% active. Potency, µM (titrated, usually from 114 µM), usual class: inhibitors; note: nearly all actives have a fitted effect of over 60% in size
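AlphaScreen luminescence quantifies BAZ2B engagement of H3K14Ac peptide; the protein and biotinylated peptide are both at 50 nM final, buffer PBS pH 7.4 with 0.01% Tween-20, all steps at room temperature.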
CtBP-E1A blk = inhibitors of CtBP/E1A interaction; AlphaScreen GST-E1A/His-CtBP binding, 1536-well; stronger effect = lower value; activity change, % (test concentration not listed); 340,000 tested, 0.49% active; in the data active = activity change below about -65%; inconclusive = mostly about -30% to -63%
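AlphaScreen with 125 nM GST-E1A and 125 nM His-CtBP (5X stocks) in Tris pH 8.0, 300 mM NaCl, BSA, Tween 20, TCEP. Compounds preincubated 2 h at 37 deg C, then glutathione donor/nickel acceptor beads added for 1 h at 37 deg C in dark.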
G9a inh = G9a (human) methyltransferase inhibition | Potency, µM (series often up to 102 µM), most hits filed as inhibitors | Q96KQ7 | AID 504332 | G9a H3K9 monomethylation, AlphaScreen, 2 h | 350,000 tested, 8.8% active; note: nearly all actives have a fitted effect of over 75% in size
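Signal arises when biotinylated H3K9 peptide, once monomethylated, bridges streptavidin donor and antibody-captured acceptor beads. Enzyme at 20 nM was preincubated 15 min with test compounds; peptide 500 nM and SAM 20 uM then reacted for 2 h.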
Six1-Eya2 inh = blocks human Six1 binding to Eya2; AID 651725; activity change, % (concentration not given with the values); 360,000 tested, 0.56% active; Q15475+O00167; AlphaScreen GST-Six1/His-Eya2 binding, biochemical; stronger effect = lower value; in the data active = activity change below about -65%; inconclusive = mostly about -30% to -63%
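Compounds are tested against tagged Six1 and Eya2 proteins bridged by glutathione donor and nickel acceptor beads; after a one-hour incubation at 37 °C without light, AlphaScreen emission is recorded.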
HP1b binding inh = HP1-beta chromodomain-methylated histone interaction inhibition | AlphaScreen HP1-beta / biotin-H3K9me3 peptide binding | Potency, µM (series often up to 114 µM), hits mostly inhibitors | 390,000 tested, 0.56% active | AID 540317; note: nearly all actives have a fitted effect of over 70% in size
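HP1-beta protein (50 nM final) preincubated 30 min at room temperature with biotinylated H3(1-18)K9me3 peptide (50 nM) in PBS pH 7.4, 0.01% Tween-20, then compound added for 30 min. AlphaScreen streptavidin donor/nickel chelate acceptor beads (10 ug/mL final), 30 min dark, luminescence read.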
JMJD2A Tudor = JMJD2A Tudor domain (human) inhibition; O75164; AlphaScreen JMJD2A-Tudor / H3K4me3 peptide binding; Potency, µM (highest dose often 114 µM), usual class: inhibitors; 390,000 tested, 4.4% active; AID 504339; note: nearly all actives have a fitted effect of over 50% in size
Large screens that a line does not name were inactive. Unless noted, calls come from the whole dose curve; as a rule, active = well fitted inhibition curve with a large enough effect; inconclusive = small, poorly fitted or top-dose-only effect; inactive = no such curve, though single readings can be large or run the other way.

Cc1ccc(NC(=O)CN2C(=O)S/C(=C\c3ccc(-c4cccc(C(=O)O)c4C)o3)C2=O)cc1	BAZ2B block 25.1µM, G9a inh 11.2µM (no result: CtBP-E1A blk, Six1-Eya2 inh, HP1b binding inh, JMJD2A Tudor)
COc1ccc(SCc2noc(C(=O)NC(C)C)c2C(=O)O)cc1	BAZ2B block inconclusive
COC(=O)c1sc2nc(SCC(=O)N(C)c3ccccc3)n(N)c(=O)c2c1C	G9a inh 25µM (no result: CtBP-E1A blk)
Cc1ccc(C2=CC(c3ccccc3)n3ncnc3N2)cc1 (stereo unspecified)	none (no result: BAZ2B block, G9a inh)
CC(C)Cc1nc2ccc(N)cc2[nH]1	G9a inh inconclusive, JMJD2A Tudor 22µM
CCCC(C)Sc1nc2c([nH]1)c(=S)n(C)c(=O)n2C (stereo unspecified)	none (no result: BAZ2B block, G9a inh)
O=C(Oc1ccc(-c2cnc3ccccc3n2)cc1)c1cc([N+](=O)[O-])ccc1Cl	G9a inh 28µM
CC(=O)Nc1ccc(NC(=O)c2nc(S(=O)(=O)Cc3cccc(C)c3)ncc2Cl)cc1	G9a inh 45µM
CCC(NC(=O)CCl)c1ccc(C)cc1 (stereo unspecified)	JMJD2A Tudor 56µM
CCN(CC)C1=CC(=O)OC12CCCCC2	G9a inh 3.5µM, JMJD2A Tudor 32µM
CCc1ccc(N(CC)C(=O)c2sc3nc4n(c(=O)c3c2C)CCCC4)cc1	BAZ2B block 25µM, G9a inh 16µM, JMJD2A Tudor 79µM (no result: CtBP-E1A blk, Six1-Eya2 inh)
OCCCc1nc2n(n1)C(c1ccccc1)C=C(c1ccccc1)N2 (stereo unspecified)	G9a inh 40µM
CCCCN(CCCC)S(=O)(=O)c1ccc(NC(=O)c2c(-c3ccccc3)noc2C)cc1	none (no result: CtBP-E1A blk, Six1-Eya2 inh)
COc1ccccc1C(=O)COC(=O)CCCN=C1NS(=O)(=O)c2ccccc21	none
O=C(Cc1ccccc1)NNC(=O)Cc1ccccc1	none (no result: CtBP-E1A blk)
Cc1ccc(/C=C2\CC(C)CC3=C2NC(=S)NC3c2ccc(C)cc2)cc1 (stereo unspecified)	G9a inh inconclusive, JMJD2A Tudor inconclusive
NC(=O)CC(NC(=O)c1ccc(Br)cc1)c1ccc(N2CCN(c3ccc(F)cc3)CC2)c([N+](=O)[O-])c1 (stereo unspecified)	none
CCN(C(=O)COC(=O)C(c1ccccc1)c1ccccc1)c1c(N)n(Cc2ccccc2)c(=O)[nH]c1=O	none (no result: BAZ2B block, CtBP-E1A blk, G9a inh)
COc1cc(/C=C/C(=O)c2ccccc2O)cc(OC)c1OC	BAZ2B block 56µM, G9a inh 45µM, JMJD2A Tudor 50µM
CCCCn1c(SCC(=O)NCc2cccs2)nc2c1c(=O)n(C)c(=O)n2C	G9a inh inconclusive
NC(CSCc1ccccc1Cl)C(=O)O (stereo unspecified)	BAZ2B block inconclusive, G9a inh 35.5µM (no result: CtBP-E1A blk)
COCCNC(=O)c1cc(S(=O)(=O)N(C)c2ccccc2OC)ccc1C	G9a inh 28µM
Cc1[nH]n(-c2ccccc2)c(=O)c1/C=N/NC(=O)c1ccc(O)cc1O	BAZ2B block 25µM, G9a inh inconclusive, Six1-Eya2 inh -91, JMJD2A Tudor 22µM (no result: CtBP-E1A blk)
COc1ccc(C(C)=O)cc1COC(=O)CNC(=O)c1ccc(F)cc1	none
COc1ccccc1CNc1ccc(C(=O)O)cc1	none
Cc1nc2ccc(NC(=O)CSc3nnc(C)s3)cc2[nH]1	G9a inh 40µM
CCOc1ccc(S(=O)(=O)NC(Cc2cnc[nH]2)C(=O)O)cc1 (stereo unspecified)	G9a inh 50µM, JMJD2A Tudor 16µM
CCOC(=O)c1ccc(NC(=O)CS(=O)(=O)Cc2nc(-c3ccc(C)cc3)oc2C)cc1	none (no result: CtBP-E1A blk, Six1-Eya2 inh)
Cc1ccc(-n2nnnc2CNC(=O)c2ccccc2F)cc1C	none (no result: CtBP-E1A blk, Six1-Eya2 inh)
COC(=O)[C@]12CCCCC=C1N(Cc1ccco1)C(=O)[C@H](CC(=O)N1CCOCC1)C2	none (no result: BAZ2B block, G9a inh, HP1b binding inh, JMJD2A Tudor)
CCc1noc(C)c1C(=O)Nc1nc2ccc(F)cc2s1	G9a inh 16µM
Cc1ccccc1Nc1c(-c2cccnc2)nc2ccccn12	none
NC(=O)Cn1c(=O)n(Cc2ccccc2)c(=O)c2cccnc21	none (no result: CtBP-E1A blk)
O=c1[nH]c(=O)c2nc3c4ccccc4c4ccccc4c3nc2[nH]1	BAZ2B block 56µM, G9a inh 40µM, Six1-Eya2 inh inconclusive (no result: CtBP-E1A blk)
CC(C)(O)C#Cc1ccc(CN2CCN(Cc3ccsc3)C(CCO)C2)s1 (stereo unspecified)	none
CN(Cc1ccccc1)C(=O)C1CCN(S(=O)(=O)c2cccc3nsnc23)CC1	JMJD2A Tudor 14µM
CC1Cc2cc(S(=O)(=O)CCC(=O)Nc3ccc(F)cc3Cl)ccc2N1C(=O)C1CC1 (stereo unspecified)	none (no result: CtBP-E1A blk, Six1-Eya2 inh)
Cc1cccc(OCc2n[nH]c(=S)n2-c2ccccc2)c1	BAZ2B block inconclusive, CtBP-E1A blk inconclusive, JMJD2A Tudor inconclusive (no result: G9a inh)
CCCC(=O)Nc1ccc(Cl)c(NC(=S)NC(=O)c2ccco2)c1	G9a inh 50.1µM
CC1CCCCC1NC(=O)c1ccc(S(=O)(=O)NNC(=O)c2ccncc2)cc1 (stereo unspecified)	BAZ2B block 89µM, JMJD2A Tudor 3.5µM (no result: G9a inh)
c1ccc(-c2nc(NCC3CC3)nc3ccsc23)cc1	none (no result: BAZ2B block, G9a inh, HP1b binding inh, JMJD2A Tudor)
Cc1ccc2nc(SC(C)C(=O)N3CCCC3)[nH]c2c1 (stereo unspecified)	G9a inh 28µM
CCOC(=O)C1(CC)CC(CSc2nc3ccccc3[nH]2)OC1=O (stereo unspecified)	BAZ2B block inconclusive, JMJD2A Tudor 89.1µM
CCc1ccccc1NC(=O)CN(C)C(=O)CSc1nnc(Nc2cccc(C)c2C)s1	G9a inh 16µM
CC(=O)N1c2nc(C(C)C)nn2C2(CCCCC2)[C@@H]2CCCC[C@@H]21	none (no result: CtBP-E1A blk, Six1-Eya2 inh)
NS(=O)(=O)c1ccc(CCNC(=O)C2Cc3ccccc3CN2C(=O)c2ccco2)cc1 (stereo unspecified)	none
CN(C)CCOc1ccc(-c2c(-c3ccsc3)sc3ccccc23)cc1	JMJD2A Tudor 50.1µM (no result: BAZ2B block, G9a inh)

Assay outcomes as filed in PubChem.
